Source: PubChem BioAssay AID1159580 (chemical genetic matrix, 2015)
Values joined by “and” are separate entries in the source; they are usually repeats but may differ in a detail not shown here. Identical values can stand only once. Hit rate of the full screen: of about 5,500 compounds, about 2,000 (36%) were called active. Inconclusive results (about 18%) are left out. Rule as the data show it: active = normalized growth mostly below about 0.91 (no sharp cut-off); inconclusive = no clear call, values can overlap the other calls; inactive = mostly above about 0.92. The list shows a part of the results.

Test: chemical genetic growth profiling, strain panel (AID 1159580);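 also: tested at 20 µM; growth read once vehicle control cultures reached saturation at 30 °C; 1 = growth at the plate median or of vehicle wells; lower values mean less growth of the strain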
Conditions: S. cerevisiae deletion strains, growth OD

Measured: normalized growth

CCS(=O)(=O)CCn1c([N+](=O)[O-])cnc1C
inactive: locus YAL013W, strain DEP1, stronger effect = lower value 1.03 | locus YAL021C, strain ccr4, stronger effect = lower value 0.999 | locus YAL026C, strain drs2, stronger effect = lower value 0.995 | locus YAL030W, strain snc1, stronger effect = lower value 1.01 | locus YBL061C, strain skt5, stronger effect = lower value 1.01 | locus YBR009C, strain hhf1, stronger effect = lower value 0.962 | locus YBR021W, strain FUR4, stronger effect = lower value 1.01 | locus YBR023C, strain chs3, stronger effect = lower value 0.998 | locus YBR171W, strain sec66, stronger effect = lower value 1 | locus YBR229C, strain ROT2, stronger effect = lower value 1.01 | locus YBR231C, strain swc5, stronger effect = lower value 1 | locus YBR279W, strain paf1, stronger effect = lower value 0.985 | locus YCL011C, strain gbp2, stronger effect = lower value 1 | locus YCL016C, strain dcc1, stronger effect = lower value 1.02 | locus YCL029C, strain bik1, stronger effect = lower value 1.01 | locus YCL061C, strain MRC1, stronger effect = lower value 1.01 | locus YCL069W, strain vba3, stronger effect = lower value 0.974 | locus YCR088W, strain abp1, stronger effect = lower value 0.986 | locus YDL005C, strain med2, stronger effect = lower value 1.01 | locus YDL035C, strain GPR1, stronger effect = lower value 1.04 | locus YDL040C, strain nat1, stronger effect = lower value 0.995 | locus YDL074C, strain BRE1, stronger effect = lower value 1.06 | locus YDL101C, strain DUN1, stronger effect = lower value 1.01 | locus YDL134C, strain PPH21, stronger effect = lower value 1 | locus YDL185W, strain tfp1, stronger effect = lower value 1.02 | locus YDL192W, strain arf1, stronger effect = lower value 1.01 | locus YDR001C, strain nth1, stronger effect = lower value 0.991 | locus YDR069C, strain doa4, stronger effect = lower value 0.977 | locus YDR101C, strain arx1, stronger effect = lower value 1.01 | locus YDR137W, strain rgp1, stronger effect = lower value 0.957 | locus YDR150W, strain NUM1, stronger effect = lower value 1.02 | locus YDR159W, strain sac3, stronger effect = lower value 0.965 | locus YDR162C, strain NBP2, stronger effect = lower value 1.02 | locus YDR195W, strain ref2 0.952 | locus YDR297W, strain sur2, stronger effect = lower value 1 | locus YDR318W, strain mcm21, stronger effect = lower value 1.04 | locus YDR334W, strain swr1, stronger effect = lower value 0.966 | locus YDR335W, strain msn5, stronger effect = lower value 0.993 | locus YDR388W, stronger effect = lower value 1.01 | locus YDR392W, strain spt3, stronger effect = lower value 1.02 | locus YDR502C, strain sam2, stronger effect = lower value 1.01 | locus YEL003W, strain gim4, stronger effect = lower value 0.995 | locus YEL037C, strain rad23, stronger effect = lower value 0.981 | locus YEL061C, strain CIN8 (second series), stronger effect = lower value 0.998 | locus YEL061C, strain CIN8, stronger effect = lower value 1.01 | locus YER015W, strain faa2, stronger effect = lower value 1 | locus YER016W, strain bim1, stronger effect = lower value 1.01 | locus YER110C, stronger effect = lower value 1.02 | locus YER111C, strain swi4, stronger effect = lower value 1.02 | locus YER155C, strain BEM2 (second series), stronger effect = lower value 0.99 | locus YER155C, strain BEM2, stronger effect = lower value 0.996 | locus YER167W, strain BCK2, stronger effect = lower value 1.05 | locus YFR010W, strain ubp6, stronger effect = lower value 0.967 | locus YGL078C, strain dbp3, stronger effect = lower value 1 | locus YGL086W, strain mad1, stronger effect = lower value 1.05 | locus YGL167C, strain pmr1, stronger effect = lower value 0.994 | locus YGL173C, strain kem1, stronger effect = lower value 1.02 | locus YGL227W, strain vid30, stronger effect = lower value 1 | locus YGL240W, strain doc1, stronger effect = lower value 0.977 | locus YGL248W, strain PDE1, stronger effect = lower value 1 | locus YGL253W, strain hxk2, stronger effect = lower value 0.997 | locus YGR078C, strain PAC10, stronger effect = lower value 1.03 | locus YGR135W, strain pre9, stronger effect = lower value 1.01 | locus YGR229C, strain SMI1, stronger effect = lower value 1.02 | locus YGR252W, strain gcn5, stronger effect = lower value 1.01 | locus YHR013C, strain ard1, stronger effect = lower value 1.04 | locus YHR027C, strain rpn1, stronger effect = lower value 1.01 | locus YHR030C, strain SLT2, stronger effect = lower value 1.01 and 0.981 | locus YHR079C, strain IRE1 (second series), stronger effect = lower value 1.02 | locus YHR079C, strain IRE1, stronger effect = lower value 0.957 | locus YHR094C, strain hxt1, stronger effect = lower value 1.01 | locus YHR129C, strain ARP1, stronger effect = lower value 1.01 | locus YHR142W, strain chs7, stronger effect = lower value 1.01 | locus YHR200W, strain rpn10, stronger effect = lower value 1.02 | locus YIL066C, strain RNR3, stronger effect = lower value 1.02 | locus YIL073C, strain SPO22, stronger effect = lower value 1.1 | locus YIL125W, strain kgd1, stronger effect = lower value 1.01 | locus YIR030C, strain dcg1, stronger effect = lower value 1.01 | locus YJL092W, strain hpr5, stronger effect = lower value 1 | locus YJL095W, strain BCK1 (second series), stronger effect = lower value 0.989 | locus YJL095W, strain BCK1, stronger effect = lower value 1.02 and 0.959 | locus YJL115W, strain asf1, stronger effect = lower value 0.98 | locus YJL129C, strain trk1, stronger effect = lower value 1 | locus YJL134W, strain LCB3, stronger effect = lower value 1.01 | locus YJL154C, strain vps35, stronger effect = lower value 0.984 | locus YJL164C, strain tpk1, stronger effect = lower value 1 | locus YJL166W, strain qcr8, stronger effect = lower value 0.996 | locus YJL168C, strain set2, stronger effect = lower value 1.01 | locus YJL187C, strain SWE1 (second series), stronger effect = lower value 1.01 | locus YJR043C, strain POL32, stronger effect = lower value 1.08 | locus YJR066W, strain TOR1, stronger effect = lower value 0.945
